Hits are enriched below; roughly 11% of the tested compounds scored in any of these assays.
Vaccinia mCherry = qHTS for Stage-Specific Inhibitors of Vaccinia Orthopoxvirus: mCherry Reporter Primary qHTS; Potency, µM (doses to about 36.5 µM), inactives show top-dose activity change, negative = inhibition, hits mostly inhibitors; 0.63% of 310,000 active; Vaccinia virus mCherry reporter infection, fluorescence; calls by dose curve; tested in A549 cells; further: on the % scale 0 is the no-effect control and ±100 the full control effect; nearly all actives have a fitted effect of over 35% in size
HCV inhibitor = qHTS Assay for Inhibitors of Hepatitis C Virus (HCV); Huh7.5.1 HCVcc-Cre infection, luciferase reporter, 44 h; Potency, µM (series often up to 41.8 µM), for the others: at the highest dose activity change, negative = inhibition, hits mostly inhibitors; 3.4% of 340,000 active; AID 651820, 2012; further: on the % scale 0 is the no-effect control and ±100 the full control effect
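Compounds are dispensed onto cells plated 4 h earlier at 1,000 per well, with HCVcc-Cre virus (about 0.5 moi) added next. Following 44 h of culture, luminescent signal is measured for 15 sec after 15 min with substrate at room temperature.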
VACV Venus inh = qHTS for Stage-Specific Inhibitors of Vaccinia Orthopoxvirus: Venus Reporter Primary qHTS; Vaccinia virus Venus reporter expression, fluorescence; Potency, µM (series often up to 36.5 µM), for inactives: at the highest dose activity change, negative = inhibition, most hits filed as inhibitors; 0.46% of 330,000 active; AID 720580, 2013; calls by dose curve; tested in A549 cells; further: on the % scale 0 is the no-effect control and ±100 the full control effect; nearly all actives have a fitted effect of over 30% in size
Pf growth 48h = Primary qHTS for delayed death inhibitors of the malarial parasite plastid, 48 hour incubation. P. falciparum luciferase growth in erythrocytes, 48 h. Potency, µM (highest dose often 28.7 µM), for inactives: at the top dose activity change, negative = inhibition, most hits filed as inhibitors. 5.9% of 310,000 active. AID 504832, 2011; further: on the % scale 0 is the no-effect control and ±100 the full control effect
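Parasite viability was followed by luminescence of a genomically integrated firefly luciferase. Cultures held 0.1% parasitemia at 2% hematocrit (final), incubated under 5% CO2 at 37 C.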
Pf growth 96h = Primary qHTS for delayed death inhibitors of the malarial parasite plastid, 96 hour incubation; P. falciparum luciferase reporter growth, 96 h; Potency, µM (titrated, usually from 28.7 µM), for inactives: top-dose activity change, negative = inhibition, usual class: inhibitors; 6.9% of 320,000 active; AID 504834, 2011; further: on the % scale 0 is the no-effect control and ±100 the full control effect
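Two-generation exposure (96 h) targets delayed-death phenotype. Reporter parasites carrying integrated firefly luciferase, in red cells at 2% hematocrit and 0.05% parasitemia final, kept at 37 C, 5% CO2; luminescence loss indicates inhibition.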
NS1 function inh = qHTS Assay for Inhibitors of Influenza NS1 Protein Function | Potency, µM (doses to about 46.1 µM), for inactives: top-dose activity, positive = more growth | AID 2326, 2010 | 0.4% of 270,000 active; calls by dose curve; further: actives are rising curves; nearly all actives have a fitted effect of over 50% in size
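OD600 was taken as the measure of yeast growth restored by compound in an NS1-expressing S. cerevisiae strain. Cells had been washed out of glucose medium and diluted 1:100 into galactose -URA medium, pH 6.0.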
Numbers without * were called inactive; i = inactive; u = inconclusive; x = not tested or not shown; [ ] = dose if it differs, or a comment. Unless noted, the call rests on the fitted dose curve; in most records, active means well fitted inhibition curve with a large enough effect; inconclusive means small, poorly fitted or top-dose-only effect, or another doubt; inactive means no such curve, though single readings can be large or run the other way. Potency means the concentration at half of the fitted maximal effect.

SMILES	Vaccinia mCherry	HCV inhibitor	VACV Venus inh	Pf growth 48h	Pf growth 96h	NS1 function inh
Cc1ccc(/C=N/NC(=O)c2cccc(NC(=O)c3ccccc3C)c2)o1	-28.8%	-11.4%	17.1%	-6.7%	122.5%	-3.9%
COc1cc2c(NC3CCN(C)CC3)nc(N3CCCCC3)nc2cc1OCCCN(C)C	u	x	10µM*	x	x	x
CC(C)NCC(O)c1ccc(O)c(O)c1 (stereo unspecified)	-8.8%	12.8%	1.1%	u	u	u
COc1ccc(C(=O)N/C(=C/c2cccs2)C(=O)NCCCn2ccnc2)cc1OC	x	6.5%	x	2.8%	-18.9%	4.7%
COCCCNC(=O)CCc1nc2cccnc2n1Cc1ccccc1	x	24.9%	x	31.0%	8.28µM*	2.9%
CC(C)[C@H](Sc1nc(N)nc2nc[nH]c12)C(=O)O	x	x	x	x	x	-3.5%
NC(=O)[C@H]1CC2(CC(c3cccc(NC(=O)COc4ccc(Cl)cc4)c3)=NO2)CN1C(=O)C(c1ccccc1)c1ccccc1 (stereo partly specified)	u	u	u	13.1µM*	u	10.3%
CN1C(=O)/C(=C/c2cccc([N+](=O)[O-])c2)C(=O)N1c1ccccc1	-9.7%	29.9%	-8.5%	-5.6%	u	20.8%
Cc1cccc(NC(=O)c2c(C)cc(=O)oc2C)n1	i	4.7%	-8.2%	-0.9%	x	3.1%
COC(=O)Nc1ccc(S(=O)(=O)Nc2ccc(C)cc2)cc1	x	x	x	x	8.0%	-5.8%
O=C(NCc1ccccc1)c1ccc2oc(=O)n(Cc3ccccc3)c2c1	-2.7%	x	-1.3%	x	x	x
Cc1ccc(-c2cc(C(=O)NCCCN3CCOCC3)c3ccc(Cl)c(C)c3n2)cc1	x	u	x	98.6%	-9.1%	-1.0%
O=C1CC2(CCN(C(=O)COc3ccc(Cl)cc3)CC2)Oc2ccccc21	2.7%	u	-1.9%	u	u	x
C=CCN1CCC2(C)c3cc(O)ccc3CC1C2C (stereo unspecified)	-3.2%	14.5%	-14.1%	x	x	3.1%
COc1cnc(-c2ccccc2)nc1Oc1cccc(C)c1C	x	u	10.5%	-12.1%	-0.6%	1.4%
O=C(N/N=C/c1cc2c(cc1Br)OCO2)c1ccccn1	-6.2%	-7.9%	5.3%	239.3%	303.1%	-7.3%
COc1ccc(NC(=S)N2CCC(C(=O)c3ccc(C)cc3)CC2)cc1	x	-24.9%	x	u	63.7%	-16.8%
C/C(=N\NC(=O)c1ccccc1O)c1ccc(Br)s1	u	-10.4%	-23.9%	13.1µM*	37.9%	-9.5%
COc1cccc(OCc2nnc(SCC(=O)NNC(=O)C3CCCCC3)n2C)c1	i	15.1%	-2.9%	-7.6%	13.1µM*	x
Cc1ccc(NC(=S)c2ccncc2)c(C)c1	x	u	x	19.9%	24.3%	-10.4%
COc1ccc(C(=O)Nc2ccc(C(=O)OCC(=O)c3cccc4ccccc34)cc2)cc1	-6.2%	-8.1%	-5.1%	u	13.1µM*	-5.7%
CCN(C(=O)CN1C(=O)S/C(=C\c2cccc(Cl)c2)C1=O)C1CCS(=O)(=O)C1 (stereo unspecified)	x	-15.0%	x	u	11.7µM*	3.7%
CCOc1ccc(CN2C(=O)c3ccccc3Sc3ccc(C(=O)N4CCN(C)CC4)cc32)cc1	-10.3%	x	-9.1%	x	x	x
C/C(Cc1ccccc1)=N\NC(=O)c1ccc(F)cc1	x	-7.8%	x	14.5%	u	2.6%
O=C(NCc1ccco1)c1cccc(Nc2nc3ccc(Br)cc3[nH]2)c1	-6.1%	-22.3%	-18.6%	11.7µM*	13.1µM*	15.7%
SMILES	Vaccinia mCherry	HCV inhibitor	VACV Venus inh	Pf growth 48h	Pf growth 96h	NS1 function inh
O=C(Nc1ccccc1-c1nnn(CC(=O)N2CCCc3ccccc32)n1)c1ccco1	-10.0%	u	-5.3%	u	81.0%	5.3%
Cc1[nH]c2ccccc2c1C(=O)C(=O)N1CC=C(c2ccccc2)CC1	u	u	-13.4%	u	u	-10.6%
OCCOCCn1c(C(CO)Nc2nc(-c3cccc(Br)c3)cs2)nc2ccccc21 (stereo unspecified)	u	10.1%	u	x	x	x
COc1cccc(COC(=O)C2CC(=O)N(Cc3ccco3)C2)c1OC (stereo unspecified)	-0.2%	-0.9%	13.8%	9.8%	39.4%	7.9%
CCOC(=O)c1c(CN(C)C)n(C)c2c(O)c(N=NC(N)=O)c3ccc(Br)cc3c12	-6.7%	u	-5.7%	0.415µM*	4.3%	0.0%
CCOc1cccc(C(=O)Nc2ccc3oc(-c4cccnc4)nc3c2)c1	-11.4%	10µM*	-21.0%	u	u	-1.9%
Cc1ccc(CS(=O)Cc2ccc(C(=O)NCc3ccc4c(c3)OCO4)o2)cc1 (stereo unspecified)	i	-2.1%	-10.9%	12.3%	13.1µM*	5.1%
COc1ccccc1C(CNc1ccc(S(=O)(=O)N2CCCC2)cc1[N+](=O)[O-])N(C)C (stereo unspecified)	8.91µM*	-21.9%	10µM*	-19.3%	u	23.3%
CCN(CC)S(=O)(=O)c1ccc(C(=O)NCc2ccc3[nH]c4c(c3c2)CCCC4)cc1	-26.5%	u	-3.6%	u	11.7µM*	u
CC(CC(C)C(=O)N1CCOCCN(C(=O)C(C)CC(C)C(=O)O)CCOCC1)C(=O)O (stereo unspecified)	-2.6%	11.0%	2.7%	22.0%	x	-48.2%
COc1ccc(CCNc2oc(-c3ccc(C)cc3)nc2C#N)cc1OC	x	u	x	-18.7%	-11.8%	-47.0%
CCCc1cc(=O)oc2cc(C)cc(OC(C)C(=O)NCc3ccccn3)c12 (stereo unspecified)	x	u	x	2.62µM*	2.33µM*	-18.3%
CCOC(=O)C1=C(C)N=C2SCCC(=O)N2[C@@H]1c1cccs1	-6.0%	20.8%	-7.9%	10.4µM*	6.1%	-2.4%
COc1cc(/C=N/N=C(N)N)ccc1OCc1ccc(Cl)cc1	x	12.6µM*	x	u	-2.8%	5.1%
O=C(OCC1COC(c2ccccc2)(c2ccccc2)O1)c1ccccc1 (stereo unspecified)	i	1.6%	-10.0%	x	x	x
COc1ccccc1NC(=O)c1ccc(NC(=O)C2CC2C)cc1 (stereo unspecified)	4.8%	u	-10.7%	x	x	x
COc1ccc(S(=O)(=O)N2CCN(C(=O)c3cc(-c4ccc(Br)cc4)n[nH]3)CC2)cc1OC	-20.0%	u	u	9.28µM*	u	23.1%
COc1ccc(C(O)(CCc2ccccc2)CCN2CCCCC2)cc1 (stereo unspecified)	-10.9%	31.6µM*	-14.2%	u	9.3%	x
